# Assay results as given in the supplement of paper PMC12669032.
# “And” between values parts separate entries of the source, which are not always exact repeats. Equal values may be shown once. Values without a mark were called inactive.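 Rule for the calls: active = AUC reduced over 20% with Padj below 0.05 in at least 2 of 3 replicates; inactive = otherwise.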
# What was measured:
# Assay in all cases: growth AUC relative to DMSO control (median of replicates) (fraction); higher = more growth (less inhibition), active = hit call of the paper
# Conditions in all cases: 20 µM; 24 h
# Coprococcus comes = tested on: Coprococcus comes
# Summary of the method: (§1)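 Gut bacterial monocultures were grown anaerobically at 37 °C in mGAM from a starting OD600 of 0.05 with 20 µM compound (1% DMSO), in round-bottom 96-well plates under pierced gas-permeable seals, and OD600 was read hourly for 24 h. With the minimum OD set to 0, area under the growth curve was normalised to the plate median of solvent-only wells, or to row and column medians on the industrial chemical plate. Each value is the median of three biological replicates grown on separate days.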
# Escherichia coli ED1a = tested on: Escherichia coli ED1a
# Summary of the method: as §1
# Escherichia coli IAI1 = tested on: Escherichia coli IAI1
# Summary of the method: as §1
# Eubacterium rectale = tested on: Eubacterium rectale
# Summary of the method: as §1
# [1] = tested on: Fusobacterium nucleatum subsp. animalis
# Summary of the method: as §1
# Lactobacillus gasseri = tested on: Lactobacillus gasseri
# Summary of the method: as §1
# Lactobacillus paracasei = tested on: Lactobacillus paracasei
# Summary of the method: as §1
# Odoribacter splanchnicus = tested on: Odoribacter splanchnicus
# Summary of the method: as §1
# [2] = tested on: Parabacteroides distasonis
# Summary of the method: as §1
# Parabacteroides merdae = tested on: Parabacteroides merdae
# Summary of the method: as §1
# Roseburia intestinalis = tested on: Roseburia intestinalis
# Summary of the method: as §1
# Streptococcus salivarius = tested on: Streptococcus salivarius
# Summary of the method: as §1
Structure (SMILES),growth AUC (Coprococcus comes),growth AUC (Escherichia coli ED1a),growth AUC (Escherichia coli IAI1),growth AUC (Eubacterium rectale),growth AUC [1],growth AUC (Lactobacillus gasseri),growth AUC (Lactobacillus paracasei),growth AUC (Odoribacter splanchnicus),growth AUC [2],growth AUC (Parabacteroides merdae),growth AUC (Roseburia intestinalis),growth AUC (Streptococcus salivarius)
O=C(O)COc1ccc(Cl)cc1Cl,1.02,1.01,0.991,0.943,0.947,1.08,1.05,0.958,0.988,0.982,1.03,0.989
Clc1nc(Cl)nc(Nc2ccccc2Cl)n1,1.03,1.01,0.998,0.859,1.02,0.991,1.01,1.08,1.04,0.969,1.04,1.03
CC(=NCc1ccc(Cl)nc1)NC#N,1,1.02,1.03,1,1.09,0.997,1.03,1.04,0.999,0.968,0.997,1
Oc1c(Cl)c(Cl)cc(Cl)c1Cl,0.971,0.917,0.746 (active),0.947,0.923,0.936,1.02,0.666 (active),0.637 (active),0.786,0.978,0.869
O=[N+]([O-])c1cc(Cl)ccc1Cl,0.935,0.983,0.979,1.04,1.04,0.872,1.05,1.04,1.01,0.987,0.931,0.981
Cc1cc(C)nc(Nc2ccccc2)n1,0.986,1.01,0.974,0.983,1.01,1.09,0.988,0.965,1,0.971,0.999,0.995
Nc1ccncc1,0.95,0.99,0.983,0.949,0.969,0.897,1,0.974,1.02,1.02,0.981,0.981
CCCN(CCC)c1c([N+](=O)[O-])cc(S(N)(=O)=O)cc1[N+](=O)[O-],0.973,0.996,0.973,0.894,0.9,0.935,0.942,0.934,0.971,0.997,0.961,0.985
NC(=O)/N=C1/SCCN1Cc1ccc(Cl)nc1,0.965,0.999,0.997,1.02,0.984,0.995,0.975,1.03,0.992,0.984,0.989,1.04
CCN(CC)C(=S)[S-].O.O.O.[Na+],0.964,0.972,0.976,0.983,1.09,1.01,0.978,1,0.982,0.873,0.894,1.03
ClC1C(Cl)C(Cl)C(Cl)C(Cl)C1Cl (stereo unspecified),,0.985 and 1.04 and 1.03,1 and 1.02 and 1.01,1.02 and 0.946 and 1.01,,,,,,,1.03 and 1.04 and 0.953,
CO/N=C(/C(=O)OC)c1ccccc1COc1ccccc1C,0.996,0.955,0.993,0.939,1.02,1.01,0.881,0.92,0.944,0.927,0.97,0.97
Cc1cccc(C)c1N,1.02,0.978,0.985,0.997,0.927,1.02,0.936,1.03,1.01,0.999,0.977,1.04
O=S(=O)(c1ccc(Cl)cc1)c1cc(Cl)c(Cl)cc1Cl,0.987,0.98,0.99,0.926,0.9,0.99,0.731,1.01,0.971,0.984,0.989,0.999
Cc1cc(OC(=O)N(C)C)nn1C(=O)N(C)C,1.03,0.996,0.971,1.01,1.03,0.992,0.963,0.935,1.11,0.966,1.06,0.971
Oc1ccc(-c2ccccc2)cc1,1.01,0.991,0.987,1,0.968,1.04,0.693,1.09,1.02,0.989,0.947,0.968
Cc1ccc(N(SC(F)(Cl)Cl)S(=O)(=O)N(C)C)cc1,1.02,0.974,0.982,1.03,1,1.07,1,1.02,1.06,1.04,1.01,1.01
COC(=O)Nc1cccc(OC(=O)Nc2cccc(C)c2)c1,1.03,1,0.966,1,0.944,0.933,0.987,1.05,0.976,0.968,0.936,0.996
COP(=S)(OC)Oc1ccc([N+](=O)[O-])c(C)c1,0.982,0.986,0.979,1.1,0.994,1.01,1.01,0.962,0.89,0.944,0.949,0.991

Structure (SMILES),growth AUC (Coprococcus comes),growth AUC (Escherichia coli ED1a),growth AUC (Escherichia coli IAI1),growth AUC (Eubacterium rectale),growth AUC [1],growth AUC (Lactobacillus gasseri),growth AUC (Lactobacillus paracasei),growth AUC (Odoribacter splanchnicus),growth AUC [2],growth AUC (Parabacteroides merdae),growth AUC (Roseburia intestinalis),growth AUC (Streptococcus salivarius)
CCOP(=S)(OCC)Oc1cc(-c2ccccc2)on1,1.03,0.993,0.993,1.05,0.973,0.886,0.964,1.01,0.854,1,0.993,0.995
Cc1ccccc1CO[C@@H]1C[C@@]2(C(C)C)CC[C@]1(C)O2 (mixture of isomers),1,1.02,0.961,1.14,1.02,0.96,1.01,1.04,0.887,1,0.978,0.97
CN(C)C(CSS(=O)(=O)[O-])CSS(=O)(=O)O.[Na+],0.987,1.03,1.01,1.5,1.11,0.952,0.984,1.05,0.979,1.03,1.06,0.979
Clc1ccc(Cl)c(Cl)c1,0.919,0.996,0.974,1.1,1.11,0.86,0.943,0.983,0.95,1.02,0.989,1.01
O=C1CCc2cccc3c2N1CC3,1.03,1,0.966,1.06,1.08,0.889,0.983,1.04,1.03,0.971,0.989,0.941
Nc1ccc(Cl)cc1,1.03,1.02,1,1.05,1.08,0.939,0.955,1.1,1.05,1.02,0.963,1.01
CNC(=O)Oc1ccccc1OC(C)C,0.974,0.986,0.982,0.952,0.994,0.892,0.982,1.02,1.01,0.981,1.01,0.98
COP(=S)(OC)SCN1C(=O)c2ccccc2C1=O,1,1,0.991,0.967,0.947,1.11,0.986,0.968,0.982,0.988,0.901,0.979
Clc1ccc(Cl)c(Cl)c1Cl,0.989,0.973,0.981,0.968,1.03,0.945,1.11,0.973,0.981,0.999,0.999,1.04
CCOc1cc(Oc2ccc(C(F)(F)F)cc2Cl)ccc1[N+](=O)[O-],0.602 (active),1.01,0.979,0.989,1.09,0.939,0.955,1.08,1.01,0.954,0.884,0.976
CCOP(=S)(OCC)SCCS(=O)(=O)CC,1.02,1.05,0.994,1.02,1,0.903,1.01,1.06,1.04,0.991,0.971,0.994
CCOc1ccc(C(C)(C)COCc2cccc(Oc3ccccc3)c2)cc1,1,0.991,0.982,1.06,0.972,0.918,1.04,1.07,0.987,0.992,0.975,0.983
Cc1cc(C2CC2)nc(Nc2ccccc2)n1,1.04,0.984,0.962,1.05,1.03,0.982,0.969,1.04,1.01,0.894,0.947,1.03
O=C1C(Cl)=C(Cl)C(=O)C(Cl)=C1Cl,1.02,1.03,1.02,0.844,1.01,0.973,1.01,0.912,1.04,0.927,0.995,1.01
C=CCC1=C(C)C(OC(=O)C2C(C=C(C)C)C2(C)C)CC1=O (stereo unspecified),0.986,1.01,1,0.927,0.946,0.868,0.949,0.996,0.846,0.96,0.968,0.986
O=P(O)(O)CCCl,1.06,1.02,1.02,1.22,1.04,0.975,1.01,1.12,1.01,1,1.03,1.04
CCOP(=S)(OCC)SCS(=O)(=O)CC,1.02,1.01,0.992,1.07,1.14,0.95,0.967,0.993,0.999,0.974,0.947,1.01
ClC1=C(Cl)C2(Cl)C(CBr)CC1(Cl)C2(Cl)Cl (stereo unspecified),0.994,0.956,0.986,1.01,0.969,0.858,1.03,1.01,0.973,0.973,0.993,1.03
